PubChem BioAssay (NCI)
Compounds without any hit were thinned out: in the full panel of roughly 83,000, 20% have a hit.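 Each cell line was grown in a 96-well plate and treated with one concentration of compound for 48 hours. Values below 10 were considered active.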 Values without a mark were called inactive. Active and inactive are the calls of the source.

How the values were obtained:
Test in all cases: NCI-60 one-dose screen, 48 h (100 = growth as untreated, 0 = no growth, -100 = all killed)
HCT-15 colon = conditions: 10 µM unless noted
SNB-75 CNS = conditions: 10 µM unless noted
SNB-19 CNS = conditions: 10 µM unless noted
U251 CNS = conditions: 10 µM unless noted
PC-3 prostate = conditions: 10 µM unless noted
SK-MEL-5 melanoma = conditions: 10 µM unless noted
LOX IMVI melanoma = conditions: 10 µM unless noted
SK-MEL-28 melanoma = conditions: 10 µM unless noted
SK-MEL-2 melanoma = conditions: 10 µM unless noted
EKVX NSCLC = conditions: 10 µM unless noted
SN12C renal = conditions: 10 µM unless noted
UO-31 renal = conditions: 10 µM unless noted
TK-10 renal = conditions: 10 µM unless noted
ACHN renal = conditions: 10 µM unless noted
A498 renal = conditions: 10 µM unless noted
CCRF-CEM leukemia = conditions: 10 µM unless noted
MOLT-4 leukemia = conditions: 10 µM unless noted
UACC-62 melanoma = conditions: 10 µM unless noted
CAKI-1 renal = conditions: 10 µM

C=C1C(=O)O[C@H]2[C@H]1CC/C(COC(=O)c1ccc3ccccc3c1)=C\CC[C@@]1(C)O[C@@H]21
growth (HCT-15 colon): -45.4% (active)
growth (SNB-75 CNS): 25.1%
growth (SNB-19 CNS): 11.6%
growth (U251 CNS): -67.3% (active)
growth (PC-3 prostate): -64% (active)
growth (SK-MEL-5 melanoma): -74.6% (active)
growth (LOX IMVI melanoma): -89.7% (active)
growth (SK-MEL-28 melanoma): -61.2% (active)
growth (SK-MEL-2 melanoma): -70.4% (active)
growth (EKVX NSCLC): -75.5% (active)
growth (SN12C renal): -54% (active)
growth (UO-31 renal): -98.9% (active)
growth (TK-10 renal): -95.9% (active)
growth (ACHN renal): -100% (active)
growth (A498 renal): 64.1%
growth (CCRF-CEM leukemia): -22.9% (active)
growth (MOLT-4 leukemia): -14.1% (active)

CCC(C)Nc1ccc(N)cc1 (configuration not stated)
growth (HCT-15 colon): 30.5%
growth (SNB-75 CNS): 29.8%
growth (SNB-19 CNS): 30.6%
growth (U251 CNS): 10.3%
growth (SK-MEL-5 melanoma): -6.02% (active)
growth (UACC-62 melanoma): 30.3%
growth (LOX IMVI melanoma): 5.41% (active)
growth (SK-MEL-28 melanoma): 71.6%
growth (SK-MEL-2 melanoma): 7.8% (active)
growth (EKVX NSCLC): 8.66% (active)
growth (SN12C renal): 10.5%
growth (UO-31 renal): -2.85% (active)
growth (TK-10 renal): 45.4%
growth (ACHN renal): 46%
growth (A498 renal): 91.9%
growth (CCRF-CEM leukemia): 12.8%

Nc1ncnc2c1c(-c1ccc(Oc3ccccc3)cc1)nn2C[C@H]1SSC[C@H]1O
growth (HCT-15 colon): 26.6%
growth (SNB-75 CNS): 3.26% (active)
growth (SNB-19 CNS): 45.9%
growth (U251 CNS): 21.1%
growth (PC-3 prostate): 50.7%
growth (SK-MEL-5 melanoma): -92.5% (active)
growth (UACC-62 melanoma): -48.8% (active)
growth (LOX IMVI melanoma): -57.7% (active)
growth (SK-MEL-28 melanoma): -16.3% (active)
growth (SK-MEL-2 melanoma): -75.1% (active)
growth (EKVX NSCLC): 6.97% (active)
growth (SN12C renal): 20.7%
growth (UO-31 renal): -3.37% (active)
growth (ACHN renal): 10.3%
growth (A498 renal): 18.9%
growth (CCRF-CEM leukemia): 11.1%
growth (MOLT-4 leukemia): -2.47% (active)

NC(=O)C1=C[C@H]2[C@H]3C=C[C@@]2(O)C(=O)O[C@@H]3O1
growth (HCT-15 colon): 44.8%
growth (SNB-75 CNS): 76.7%
growth (SNB-19 CNS): 82%
growth (U251 CNS): 63.1%
growth (PC-3 prostate): 59.1%
growth (SK-MEL-5 melanoma): 60.7%
growth (UACC-62 melanoma): 35.5%
growth (LOX IMVI melanoma): 22.9%
growth (SK-MEL-28 melanoma): 25.2%
growth (SK-MEL-2 melanoma): 42.4%
growth (EKVX NSCLC): 63.2%
growth (SN12C renal): 57.6%
growth (UO-31 renal): 54.5%
growth (ACHN renal): 44%
growth (CAKI-1 renal): 46.5%
growth (A498 renal): 81.3%
growth (CCRF-CEM leukemia): 26.9%
growth (MOLT-4 leukemia): 42.3%

CC(=O)N1N=C(CCC(=O)c2nc3ccc([N+](=O)[O-])cc3[nH]2)OC1c1ccc(O)cc1 (configuration not stated)
growth (HCT-15 colon): 97.1%
growth (SNB-75 CNS): 97.9%
growth (SNB-19 CNS): 107%
growth (U251 CNS): 109%
growth (PC-3 prostate): 101%
growth (SK-MEL-5 melanoma): 112%
growth (UACC-62 melanoma): 105%
growth (LOX IMVI melanoma): 94.8%
growth (SK-MEL-28 melanoma): 115%
growth (SK-MEL-2 melanoma): 57.4%
growth (EKVX NSCLC): 92.5%
growth (SN12C renal): 109%
growth (UO-31 renal): 80.9%
growth (TK-10 renal): 113%
growth (ACHN renal): 106%
growth (A498 renal): 104%
growth (CCRF-CEM leukemia): 114%

COc1cc(-c2nc3ccccc3s2)ccc1OCc1nc2n(n1)S(=O)(=O)c1ccccc1N2C
growth (HCT-15 colon): 91.5%
growth (SNB-75 CNS): 41%
growth (SNB-19 CNS): 91%
growth (U251 CNS): 73.2%
growth (PC-3 prostate): 80.8%
growth (SK-MEL-5 melanoma): 82.1%
growth (UACC-62 melanoma): 103%
growth (LOX IMVI melanoma): 72.3%
growth (SK-MEL-28 melanoma): 103%
growth (SK-MEL-2 melanoma): 85.9%
growth (EKVX NSCLC): 53.6%
growth (SN12C renal): 107%
growth (UO-31 renal): 72.8%
growth (TK-10 renal): 87.8%
growth (ACHN renal): 94.3%
growth (A498 renal): 89.9%
growth (CCRF-CEM leukemia): 4.89% (active)
growth (MOLT-4 leukemia): 89.1%

COc1ccc(-c2ccc(NC(=O)Nc3ccc(Cl)c(C(F)(F)F)c3)c(C)n2)cc1
growth (HCT-15 colon): 37.8%
growth (SNB-75 CNS): 73.4%
growth (SNB-19 CNS): 57.3%
growth (U251 CNS): 33.6%
growth (PC-3 prostate): 14.7%
growth (SK-MEL-5 melanoma): 55.7%
growth (LOX IMVI melanoma): 64.5%
growth (SK-MEL-28 melanoma): 71.4%
growth (SK-MEL-2 melanoma): 62.1%
growth (EKVX NSCLC): 49.2%
growth (SN12C renal): 57.4%
growth (UO-31 renal): 39.3%
growth (TK-10 renal): 65.9%
growth (A498 renal): 57.7%
growth (CCRF-CEM leukemia): 29.9%
growth (MOLT-4 leukemia): 24.6%

O=[N+]([O-])c1cccc2cc(S(=O)(=O)O)ccc12
growth (HCT-15 colon): 103%
growth (SNB-75 CNS): 118%
growth (SNB-19 CNS): 106%
growth (U251 CNS): 94.7%
growth (PC-3 prostate): 84%
growth (SK-MEL-5 melanoma): 103%
growth (UACC-62 melanoma): 100%
growth (LOX IMVI melanoma): 92.1%
growth (SK-MEL-28 melanoma): 111%
growth (SK-MEL-2 melanoma): 101%
growth (EKVX NSCLC): 96.2%
growth (SN12C renal): 98%
growth (UO-31 renal): 92.2%
growth (TK-10 renal): 94%
growth (ACHN renal): 112%
growth (A498 renal): 115%
growth (MOLT-4 leukemia): 85.5%

c1nc(SC2=NCCN2)c2[nH]cnc2n1
growth (HCT-15 colon): 57.8%
growth (SNB-75 CNS): 52.7%
growth (SNB-19 CNS): 103%
growth (U251 CNS): 79.4%
growth (PC-3 prostate): 57.5%
growth (SK-MEL-5 melanoma): 79.1%
growth (UACC-62 melanoma): 19.1%
growth (LOX IMVI melanoma): 6.53% (active)
growth (SK-MEL-28 melanoma): 95.4%
growth (SK-MEL-2 melanoma): 38.8%
growth (EKVX NSCLC): 88.7%
growth (SN12C renal): 78.7%
growth (UO-31 renal): 40.6%
growth (TK-10 renal): 22.6%
growth (ACHN renal): 54.2%
growth (A498 renal): 92.8%
growth (CCRF-CEM leukemia): 31.3%
growth (MOLT-4 leukemia): 16%

O=C(Nc1ccc(-n2cc(-c3ccncc3)c(-c3ccc(O)c(Cl)c3)n2)cc1)c1ccc(Cl)c(Cl)c1
growth (HCT-15 colon): 18.2%
growth (SNB-75 CNS): 70%
growth (SNB-19 CNS): 59.6%
growth (U251 CNS): 26.8%
growth (PC-3 prostate): 20.2%
growth (SK-MEL-5 melanoma): -20.3% (active)
growth (UACC-62 melanoma): 59.1%
growth (LOX IMVI melanoma): -29.1% (active)
growth (SK-MEL-28 melanoma): 59.7%
growth (SK-MEL-2 melanoma): 20.2%
growth (EKVX NSCLC): 47.7%
growth (SN12C renal): 58.3%
growth (UO-31 renal): 23%
growth (ACHN renal): 20.6%
growth (CAKI-1 renal): 18.6%
growth (A498 renal): 79.6%
growth (CCRF-CEM leukemia): 16.5%
growth (MOLT-4 leukemia): 32.3%
